Source: PubChem
TDP1 cell noCPT: qHTS for Inhibitors of human tyrosyl-DNA phosphodiesterase 1 (TDP1): qHTS in cells in absence of CPT. DT40 Tdp1-/- hTDP1 cells, no CPT, ATP luminescence, 48 h. Potency, µM (highest dose often 46.2 µM), without a hit: at the top dose activity change, negative = growth inhibition, usual class: inhibitors. hit rate 15% among 420,000. AID 686978, 2013; further: potency means the concentration at half of the fitted maximal effect; nearly all actives have a fitted effect of over 55% in size
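Luminescent ATP content (CellTiter-Glo) served as the growth readout. Knockout chicken DT40 cells expressing human TDP1 were exposed to compounds without camptothecin for a minimum 48 hr at 37 °C.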
HT1080NT lethal: qHTS for induction of synthetic lethality in tumor cells producing 2HG: qHTS for the HT-1080-NT fibrosarcoma cell line. AID 686970, 2013. hit rate 1.6% among 360,000. HT-1080-NT fibrosarcoma viability, CellTiter-Glo ATP luminescence, 48 h. Potency, µM (highest dose often 46.1 µM), for the others: at the highest dose activity, negative = less viability, usual class: cytotoxic;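 further: NT is the 2HG producing partner of a matched IDH1 knockdown line; potency means the concentration at half of the fitted maximal effect; 0% = DMSO-treated cells and -100% = media-only wells without cells; nearly all actives have a fitted effect of over 55% in size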
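Read-out is CellTiter-Glo luminescence after 10 minutes at room temperature, following 48 hours' compound treatment of HT-1080-NT cells (750 cells/well, RPMI, 5% FBS, 37 degrees C).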
DT40 TDP1 CPT: qHTS for Inhibitors of human tyrosyl-DNA phosphodiesterase 1 (TDP1): qHTS in cells in presence of CPT; Potency, µM (top dose mostly 46.2 µM), for the others: at the top dose activity change, negative = growth inhibition, most hits filed as inhibitors; chicken DT40 Tdp1-/-;hTDP1 cells + 20 nM CPT, ATP luminescence, 48 h; AID 686979, 2013; hit rate 12% among 420,000; further: potency means the concentration at half of the fitted maximal effect; nearly all actives have a fitted effect of over 55% in size
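Cell growth measured by CellTiter-Glo luminescence after a minimum 48 h, 37 C compound exposure with 20 nM CPT in Tdp1-knockout DT40 cells stably expressing hTDP1, seeded 400/well; qHTS titration format.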
IL-1B inflam inh: qHTS for Inhibitors of Inflammasome Signaling: IL-1-beta AlphaLISA Primary Screen; THP-1 LPS/ATP IL-1B secretion, AlphaLISA, 16 h; active compounds read low; activity change, % at 57.5 µM; hit rate 4.7% among 360,000; AID 743279, 2014; in the data active means activity change below about -50%; inconclusive means mostly about -30% to -49%
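THP-1 cells pretreated 1 hr with compounds (up to 57.5 uM final), then stimulated with LPS (250 ng/mL final) plus ATP (1.25 mM final); secreted IL-1B measured by AlphaLISA after 16 hr, decreased signal indicating inhibition.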
HT1080 IDH1KD tx: qHTS for induction of synthetic lethality in tumor cells producing 2HG: qHTS for the HT-1080-IDH1KD cell line | HT-1080 IDH1 knockdown viability, ATP luminescence, 48 h | Potency, µM (doses to about 46.1 µM), for inactives: at the top dose activity, negative = toxicity, hits mostly cytotoxic | hit rate 2% among 360,000;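 further: potency means the concentration at half of the fitted maximal effect; 0% = DMSO wells and -100% = cell-free medium wells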
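In this qHTS, HT-1080 cells depleted of IDH1 are exposed for 48 h at 37 °C to compound titrations. Toxicity is scored from CellTiter-Glo luminescence, with DMSO as full viability and medium alone as none.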
An asterisk follows results filed as active; i = inactive; ? = inconclusive; . = no result shown; ! = not active in a repeat; [ ] = remark or other dose. Only some compounds are listed: those with a hit (about 19% of all), similar ones and a draw of the others. Unless noted, the call rests on the fitted dose curve; in most records, active means well fitted curve in the direction sought with a large enough effect; inconclusive means small, poorly fitted or top-dose-only effect, or another doubt; inactive means no such curve, though single readings can be large; an effect the other way counts as inactive or inconclusive. Unless noted, on the % scale 0 is the no-effect control and ±100 the full control effect.

SMILES	TDP1 cell noCPT	HT1080NT lethal	DT40 TDP1 CPT	IL-1B inflam inh	HT1080 IDH1KD tx
Cc1cc(C)c(S(=O)(=O)NCCc2cc3cc(C)c(C)cc3[nH]c2=O)c(C)c1	-22%	.	-10%	.	.
CC(C)(C)c1ccc(CC(=O)N2CCC2(C)C(=O)N2CCCCC2)cc1 (configuration not stated)	-32%	8%	?	28	11%
CCOc1ccc(S(=O)(=O)N/N=C(\C)c2ccc(OC)cc2OC)cc1	?	11%	?	29	1%
COC1C=COC2(C)Oc3c(C)c(O)c4c(O)c(c(CN5CCN(C)CC5)c(O)c4c3C2=O)NC(=O)C(C)=CC=CC(C)C(O)C(C)C(O)C(C)C(OC(C)=O)C1C (configuration not stated)	21µM*	4%	23µM*	-6	12%
O=C(O)CCNc1ccc(NCCC(=O)O)c2c1C(=O)c1ccccc1C2=O	?	?	?	0	?
COc1ccc(CNC(=O)C(c2ccco2)N(C(=O)c2csnn2)c2cccc(C)c2C)cc1 (configuration not stated)	23µM*	-1%	?	-9	-1%
COc1ccc(C)cc1NC(=S)NC(C)c1ccc(OC)c(OC)c1 (configuration not stated)	?	-8%	?	-26	0%
CCOc1ccc2oc(=O)cc(CN3CCN(c4ccc(OC)cc4)CC3)c2c1	21µM*	.	?	.	.
COc1cc(C2c3cc4c(cc3OC(NNC(N)=O)C2C)OCO4)cc(OC)c1OC (configuration not stated)	1.3µM*	1.3µM*	1.3µM*	-66*	?
CC1CCC(C(=O)NC(C(=O)NCc2cccnc2)C(C)C)CC1 (configuration not stated)	-17%	1%	8%	13	2%
CCc1ccc2nc(N(CCN(C)C)C(=O)/C=C/c3cccs3)sc2c1	?	-4%	?	-81*	?
Cc1ccc(Cn2cc(SCC(N)=O)c3ccccc32)cc1	?	0%	-27%	22	-10%
CCC/C=C/c1ccc(CN2C(C(C)C)C(=O)N(Cc3cn(CCOCOC)nn3)CCS2(=O)=O)cc1 (configuration not stated)	?	10%	?	9	2%
Cc1ccc(C(=O)NCCc2sc(C)nc2C)cc1	-23%	8%	-2%	0	12%
Cc1ccc(C)c2sc(NC(=O)c3ccc(N4CCCCC4)c([N+](=O)[O-])c3)nc12	23µM*	11%	?	?	6%
COc1ccc(/C=C/c2ccc3c(Br)ccc(O)c3n2)cc1	21µM*	-1%	10µM*	103	-13%
CC(=O)N1c2ccc(S(=O)(=O)N3CCCCCC3)cc2CC1C(=O)NCc1cccc(C)c1 (configuration not stated)	-17%	.	?	.	.
Cc1coc(C)c1C(=O)CC1(O)C(=O)N(CCc2ccccc2)c2ccccc21 (configuration not stated)	?	4%	?	-2	-3%
CC1=CC(C)(C)Nc2ccc(OC(=O)c3cccnc3)cc21	4.6µM*	?	2.9µM*	-98*	?
COc1cc(-c2cnc3c(NC=O)cc(-c4cccnc4)cn23)cc(OC)c1OC	2.9µM*	?	2.9µM*	99	?
Cc1cc(C(=O)N/N=C/c2cc(Br)ccc2OC(=O)c2ccccc2)n[nH]1	6.5µM*	?	7.3µM*	166	8.2µM*
O=C(Sc1ccc(Cl)cc1)c1cccc(Cn2cc(C(F)(F)F)ccc2=O)c1	16µM*	-12%	18µM*	20	-18%
Cc1ccc(NC(C)c2cc(Cl)ccc2O)cc1 (configuration not stated)	-19%	5%	-18%	-27	1%
COc1ccc(C(C)=O)cc1CN1C(=O)C(C)ON=C1c1cccc(C(F)(F)F)c1 (configuration not stated)	16µM*	7%	?	-22	3%
CCOc1ccc(-c2noc(-c3csc([C@@H]4C[C@H](O)[C@@H](CO)O4)n3)n2)cc1	23µM*	-6%	?	-10	-16%
SMILES	TDP1 cell noCPT	HT1080NT lethal	DT40 TDP1 CPT	IL-1B inflam inh	HT1080 IDH1KD tx
COc1cc(/C=N/NC(=O)c2cc(-c3ccc4c(c3)OCO4)n[nH]2)ccc1O	?	-29%	?	-154*	-27%
CN(C)CC(=O)c1c[nH]c2ccccc12	?	0%	?	20	-5%
Brc1ccc(C2=CC(c3cccs3)n3ncnc3N2)cc1 (configuration not stated)	7.3µM*	-36%	?	-19	?
CCOc1ccc(NC(=S)Nc2cc(C)[nH]n2)cc1	-7%	11%	-18%	0	-6%
CCCCCC1CCC(C(=O)NNC(=S)NCC)CC1 (configuration not stated)	?	6.3µM*	23µM*	-20	3.2µM*
Cc1cc(NC(=S)NC(=O)/C=C/c2ccc(S(=O)(=O)N3CCOCC3)cc2)ccc1Br	15µM*	-3%	?	-88*	13%
OCCNCCCOc1ccc(Cl)cc1Br	29µM*	-17%	?	-11	-21%
Cc1c(C(C)(C)O)[nH]c2ccc(C(F)(F)F)cc12	?	-2%	?	18	-6%
N#C/C(N=Nc1ccccc1O)=N\Nc1ccccc1O	23µM*	21µM*	21µM*	?	9.2µM*
CCCC(=O)NC(=S)Nc1cccc(Cl)c1N1CCCCC1	?	5µM*	?	64	10µM*
CCn1c(=O)cc(OCC(=O)N2CCN(c3ccc(F)cc3)CC2)c2ccccc21	15µM*	9%	23µM*	0	8%
CCN(C[C@H]1N[C@@](C)(C(=O)OC)[C@H]2C(=O)N(C)C(=O)[C@@H]12)C(=O)COC	2%	12%	-1%	0	21%
CCC(C)Sc1cc(-c2nc3ccc(Cl)cn3c2NC2CCCCC2)ccc1OC (configuration not stated)	15µM*	-9%	16µM*	-74*!	2%
O=C1O[C@@H]2[C@@H](O)[C@H](O)O[C@@H]2[C@H]1O	0%	.	10%	.	.
CCOc1ccccc1N(CC(=O)NCCSc1ccccc1)S(=O)(=O)c1ccccc1	10µM*	.	?	.	.
CNC(=O)c1ccc2c(c1)N=C(C)c1cc(C)ccc1S2	4.6µM*	.	3.7µM*	.	.
O=C(O)C1CCCCN1S(=O)(=O)c1ccccc1 (configuration not stated)	4%	-3%	2%	12	0%
O=C(Nc1cc(F)ccc1F)C1CCN(S(=O)(=O)c2cccc3nonc23)CC1	-20%	-11%	10%	-3	-21%
CCCCCCSc1cc(-c2nc3cc(C)ccn3c2NCCCC)ccc1OC	16µM*	26µM*	13µM*	-87*	23µM*
CC(=O)N(C(C)=O)N1C(=O)/C(=C/c2ccc(Cl)cc2)SC1=S	?	-16%	?	0	?
Cc1ccc(S(=O)(=O)N2C[C@@H]3CCCC[C@@H]3[C@@H](C)[C@H]2CC(=O)c2ccccc2)cc1	13µM*	6%	15µM*	7	9%
CCCC(=O)N1CCC1(C)C(=O)Nc1cc(OC)c(OC)c(OC)c1 (configuration not stated)	-13%	13%	-16%	-13	0%
